This is an account of results in the supplement of paper PMC10849652.

Of roughly 8,800 targets only a part is listed; those with a hit were picked by preference. About 0.5% of all pairs of compound and target were hits.

UniProt P08473, sequence (P08473 whole entry, looked up): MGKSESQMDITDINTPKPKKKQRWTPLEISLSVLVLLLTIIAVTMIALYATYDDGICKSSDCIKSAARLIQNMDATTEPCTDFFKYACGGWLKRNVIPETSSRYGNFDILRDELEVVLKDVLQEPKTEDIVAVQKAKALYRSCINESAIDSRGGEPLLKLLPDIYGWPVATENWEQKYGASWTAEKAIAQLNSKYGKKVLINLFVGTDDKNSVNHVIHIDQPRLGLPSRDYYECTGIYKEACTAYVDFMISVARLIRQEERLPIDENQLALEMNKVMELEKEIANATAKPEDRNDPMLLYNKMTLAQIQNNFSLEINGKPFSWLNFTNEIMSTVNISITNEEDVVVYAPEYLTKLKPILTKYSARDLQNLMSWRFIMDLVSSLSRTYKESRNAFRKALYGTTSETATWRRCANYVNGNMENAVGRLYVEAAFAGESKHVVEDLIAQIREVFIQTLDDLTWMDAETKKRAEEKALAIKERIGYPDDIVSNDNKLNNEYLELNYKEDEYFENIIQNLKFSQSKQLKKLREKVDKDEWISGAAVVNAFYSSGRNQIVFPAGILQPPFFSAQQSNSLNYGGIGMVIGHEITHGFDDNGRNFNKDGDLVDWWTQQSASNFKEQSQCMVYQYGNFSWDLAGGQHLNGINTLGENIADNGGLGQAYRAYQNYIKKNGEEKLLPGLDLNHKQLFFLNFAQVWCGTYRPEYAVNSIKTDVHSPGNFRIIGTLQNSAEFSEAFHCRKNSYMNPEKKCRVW
UniProt Q9BVG8, sequence (Q9BVG8 whole entry, looked up): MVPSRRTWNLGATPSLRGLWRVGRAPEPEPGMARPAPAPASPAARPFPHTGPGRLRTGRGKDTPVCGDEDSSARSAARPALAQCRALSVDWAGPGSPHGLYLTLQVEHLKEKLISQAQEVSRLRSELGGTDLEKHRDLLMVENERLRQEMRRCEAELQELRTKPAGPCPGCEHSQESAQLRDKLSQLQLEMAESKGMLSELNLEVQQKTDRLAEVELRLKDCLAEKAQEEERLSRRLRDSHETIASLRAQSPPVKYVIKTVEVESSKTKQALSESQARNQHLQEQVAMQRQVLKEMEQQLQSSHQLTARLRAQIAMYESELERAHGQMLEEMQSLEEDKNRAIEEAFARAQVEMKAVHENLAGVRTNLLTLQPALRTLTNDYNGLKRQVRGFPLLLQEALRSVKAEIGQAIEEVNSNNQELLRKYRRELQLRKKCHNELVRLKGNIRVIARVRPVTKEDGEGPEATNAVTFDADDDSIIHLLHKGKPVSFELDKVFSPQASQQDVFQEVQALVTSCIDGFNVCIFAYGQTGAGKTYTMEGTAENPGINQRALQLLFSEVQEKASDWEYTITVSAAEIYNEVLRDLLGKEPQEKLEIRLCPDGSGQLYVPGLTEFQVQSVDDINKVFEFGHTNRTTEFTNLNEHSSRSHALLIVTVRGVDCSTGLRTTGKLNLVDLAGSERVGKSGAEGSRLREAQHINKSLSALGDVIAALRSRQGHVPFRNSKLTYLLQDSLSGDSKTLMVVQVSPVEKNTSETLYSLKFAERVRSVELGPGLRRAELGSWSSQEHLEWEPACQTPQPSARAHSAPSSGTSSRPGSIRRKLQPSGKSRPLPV
UniProt Q6ZRQ5, sequence (Q6ZRQ5 whole entry, looked up): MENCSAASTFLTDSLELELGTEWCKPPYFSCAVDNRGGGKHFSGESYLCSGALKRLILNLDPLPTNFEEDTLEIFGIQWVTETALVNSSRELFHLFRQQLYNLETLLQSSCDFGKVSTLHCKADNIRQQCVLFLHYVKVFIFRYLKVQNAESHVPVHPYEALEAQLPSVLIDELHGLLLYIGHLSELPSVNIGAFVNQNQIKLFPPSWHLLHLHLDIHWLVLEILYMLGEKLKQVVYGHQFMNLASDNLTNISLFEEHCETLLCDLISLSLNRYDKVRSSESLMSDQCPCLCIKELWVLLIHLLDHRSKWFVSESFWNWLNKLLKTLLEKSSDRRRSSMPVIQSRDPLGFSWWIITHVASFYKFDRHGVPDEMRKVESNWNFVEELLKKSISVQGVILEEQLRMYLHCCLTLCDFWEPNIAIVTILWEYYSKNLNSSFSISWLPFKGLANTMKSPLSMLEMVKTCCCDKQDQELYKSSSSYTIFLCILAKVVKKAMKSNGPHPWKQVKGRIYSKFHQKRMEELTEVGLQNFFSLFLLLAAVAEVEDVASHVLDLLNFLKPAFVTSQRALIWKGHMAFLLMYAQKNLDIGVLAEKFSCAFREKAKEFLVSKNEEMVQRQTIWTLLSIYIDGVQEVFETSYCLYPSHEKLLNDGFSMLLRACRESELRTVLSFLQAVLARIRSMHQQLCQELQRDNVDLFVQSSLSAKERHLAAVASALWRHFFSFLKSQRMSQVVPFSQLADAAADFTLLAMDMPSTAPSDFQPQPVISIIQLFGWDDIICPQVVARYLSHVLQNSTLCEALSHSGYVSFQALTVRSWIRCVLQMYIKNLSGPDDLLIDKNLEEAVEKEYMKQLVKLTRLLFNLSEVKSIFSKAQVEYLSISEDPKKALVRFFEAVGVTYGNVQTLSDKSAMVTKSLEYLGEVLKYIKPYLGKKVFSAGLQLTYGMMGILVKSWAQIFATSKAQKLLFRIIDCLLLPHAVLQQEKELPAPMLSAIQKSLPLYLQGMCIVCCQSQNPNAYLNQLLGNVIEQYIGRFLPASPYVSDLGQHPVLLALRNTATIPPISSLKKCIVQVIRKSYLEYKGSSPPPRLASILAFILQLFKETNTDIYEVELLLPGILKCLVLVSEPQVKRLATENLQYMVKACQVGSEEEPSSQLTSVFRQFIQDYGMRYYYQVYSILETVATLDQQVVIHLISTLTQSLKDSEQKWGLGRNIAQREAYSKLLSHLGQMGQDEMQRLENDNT
UniProt P53778, sequence (P53778 whole entry, looked up): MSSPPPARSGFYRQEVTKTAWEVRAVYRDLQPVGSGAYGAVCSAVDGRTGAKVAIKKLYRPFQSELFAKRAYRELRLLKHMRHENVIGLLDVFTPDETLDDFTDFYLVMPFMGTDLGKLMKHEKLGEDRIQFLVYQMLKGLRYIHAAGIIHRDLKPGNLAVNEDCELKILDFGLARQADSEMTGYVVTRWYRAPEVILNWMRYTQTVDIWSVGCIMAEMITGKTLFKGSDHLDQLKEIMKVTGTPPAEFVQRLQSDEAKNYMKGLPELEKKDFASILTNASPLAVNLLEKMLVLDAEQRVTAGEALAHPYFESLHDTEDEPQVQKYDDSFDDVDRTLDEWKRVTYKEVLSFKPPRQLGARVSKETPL
UniProt O95819, sequence (O95819 whole entry, looked up): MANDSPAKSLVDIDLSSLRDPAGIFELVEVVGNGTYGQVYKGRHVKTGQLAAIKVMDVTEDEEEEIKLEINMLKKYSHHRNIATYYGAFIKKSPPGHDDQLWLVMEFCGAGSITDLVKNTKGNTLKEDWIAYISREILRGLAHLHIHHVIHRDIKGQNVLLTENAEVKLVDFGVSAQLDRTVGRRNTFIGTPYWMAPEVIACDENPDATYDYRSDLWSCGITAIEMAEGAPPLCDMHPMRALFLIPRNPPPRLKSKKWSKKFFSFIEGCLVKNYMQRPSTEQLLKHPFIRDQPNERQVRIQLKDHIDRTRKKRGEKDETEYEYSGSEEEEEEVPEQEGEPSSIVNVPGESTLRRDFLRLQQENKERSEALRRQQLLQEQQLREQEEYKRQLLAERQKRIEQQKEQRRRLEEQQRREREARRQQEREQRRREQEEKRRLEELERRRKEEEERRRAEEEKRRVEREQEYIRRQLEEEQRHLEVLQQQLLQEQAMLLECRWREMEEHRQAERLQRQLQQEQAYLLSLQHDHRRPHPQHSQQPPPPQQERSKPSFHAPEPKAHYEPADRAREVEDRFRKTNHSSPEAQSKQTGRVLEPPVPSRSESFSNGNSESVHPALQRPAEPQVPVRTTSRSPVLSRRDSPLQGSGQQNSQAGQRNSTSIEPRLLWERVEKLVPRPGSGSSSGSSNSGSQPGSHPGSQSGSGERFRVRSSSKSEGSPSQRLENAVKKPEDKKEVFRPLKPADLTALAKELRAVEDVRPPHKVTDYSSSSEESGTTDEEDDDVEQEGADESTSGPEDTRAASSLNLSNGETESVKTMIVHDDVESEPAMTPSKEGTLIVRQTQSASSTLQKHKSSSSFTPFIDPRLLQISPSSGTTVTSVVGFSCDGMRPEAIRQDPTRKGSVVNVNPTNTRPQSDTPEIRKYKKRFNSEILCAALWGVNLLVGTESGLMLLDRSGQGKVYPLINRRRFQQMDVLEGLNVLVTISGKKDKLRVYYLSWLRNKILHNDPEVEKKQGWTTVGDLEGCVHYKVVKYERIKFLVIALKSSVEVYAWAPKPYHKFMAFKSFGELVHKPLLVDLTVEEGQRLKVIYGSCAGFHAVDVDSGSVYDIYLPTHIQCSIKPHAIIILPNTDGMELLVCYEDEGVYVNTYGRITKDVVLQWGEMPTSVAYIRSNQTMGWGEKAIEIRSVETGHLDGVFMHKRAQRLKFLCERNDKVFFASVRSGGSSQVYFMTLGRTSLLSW
UniProt Q8WXB1, sequence (Q8WXB1 whole entry, looked up): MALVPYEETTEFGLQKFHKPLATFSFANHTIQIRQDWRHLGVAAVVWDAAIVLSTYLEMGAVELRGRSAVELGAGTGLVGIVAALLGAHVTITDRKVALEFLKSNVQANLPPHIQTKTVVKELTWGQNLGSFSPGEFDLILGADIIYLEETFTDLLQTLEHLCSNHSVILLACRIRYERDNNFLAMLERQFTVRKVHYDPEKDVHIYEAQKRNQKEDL
UniProt Q9H204, sequence (Q9H204 whole entry, looked up): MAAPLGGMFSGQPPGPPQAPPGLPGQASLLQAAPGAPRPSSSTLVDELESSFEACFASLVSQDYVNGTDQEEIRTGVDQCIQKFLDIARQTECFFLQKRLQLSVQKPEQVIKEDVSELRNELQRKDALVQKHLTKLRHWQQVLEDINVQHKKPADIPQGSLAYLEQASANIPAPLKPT
UniProt Q16553, sequence (Q16553 whole entry, looked up): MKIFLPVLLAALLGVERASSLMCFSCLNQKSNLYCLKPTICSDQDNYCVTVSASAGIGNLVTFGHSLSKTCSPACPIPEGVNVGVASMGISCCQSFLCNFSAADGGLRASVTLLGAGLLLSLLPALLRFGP

Compound in the test: Cc1cccc(CC(=O)N2CCc3c2ccc(-c2cn(C)c4ncnc(N)c24)c3F)n1
Briefly: log2 fold change, soluble protein after heating vs DMSO (PISA); higher = thermal stabilisation; K562 lysate, 10 uM; active = over 0.2 and 3.5 SD of the protein, either way, in both replicates (recomputed). A digest of the protocol: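 K562 pellets were dounce-homogenised in PBS pH 7.4 with 1 mM MgCl2, and the crude extract at 1 mg/mL protein was treated with 10 μM compound for 30 min. Aliquots were heated for 3 min across 48°C-58°C, pooled, and brought to 0.5% NP-40 at 4°C; soluble protein was the supernatant after 21,000xg for 90 min. Soluble protein was quantified by TMTpro 16plex LC-MS/MS with channel sums equalised, and reported as log2 fold change in thermal stability against DMSO controls, with values from duplicates.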
MAP4K4 isoform 3 (UniProt O95819): the log2 fold change is -0.01 (inactive). In the case of MARCHF6 (UniProt O60337), the log2 fold change was -0.005 (inactive). Under LSM11 (UniProt P83369) stands -0.394 (inactive); under METTL21A (UniProt Q8WXB1), 0.016 (inactive); under KIF2A isoform 2 (UniProt O00139), -0.059 (inactive). Regarding MAPK7 (UniProt Q13164), the log2 fold change was -0.099 (inactive). Turning to MME (UniProt P08473), the log2 fold change is 0.048 (inactive). Then LIMK1 (UniProt P53667), with 0.138 (inactive).

For MEGF8 (UniProt Q7Z7M0), the log2 fold change is -0.011 (inactive). MAPK12 (UniProt P53778): the log2 fold change is -0.163 (inactive). Under MCUB (UniProt Q9NWR8) stands -0.016 (inactive); under KIFC3 isoform 6 (UniProt Q9BVG8), 0.296 (inactive). Regarding LEPROT (UniProt O15243), the log2 fold change was 0.056 (inactive). For the target MMS22L (UniProt Q6ZRQ5), the log2 fold change is -0.029 (inactive). Then MRC2 (UniProt Q9UBG0), with -0.184 (inactive). Take LY6E (UniProt Q16553): the log2 fold change is 0.588 (inactive). Turning to MED28 (UniProt Q9H204), the log2 fold change is -0.038 (inactive). Then LGALS3BP (UniProt Q08380), with 0.53 (inactive).

As to LRRC9 (UniProt Q6ZRR7), the log2 fold change is 0.694 (active). Take LRRC7 (UniProt Q96NW7): the log2 fold change was 0.093 (inactive). Then MRPL22 (UniProt Q9NWU5), with 0.05 (inactive).
